Laboratory results reported in the antibiotic and cytotoxicity screens of Wong et al. (2023).
Screen size: about 39,000 compounds; about 1,500 (3.8%) were called active. Only a selection was taken, and actives are over-represented in it overall.

System: HSkMC (human skeletal muscle cells)
Experiment: cytotoxicity call (relative viability < 0.9)
Conditions: 10 µM

Compound | cytotoxicity call
N#C[C@H]1NCc2cnnn2Cc2ccccc21 | inactive
COCCNCc1ccc(-c2cc3nccc(Oc4ccc(NC(=S)NC(=O)Cc5ccc(F)cc5)cc4F)c3s2)nc1 | active
C[C@@H]1CN([C@@H](C)CO)C(=O)Cc2cc(NC(=O)Cc3cn(C)c4ccccc34)ccc2O[C@@H]1CN(C)Cc1ccc(-c2ccccc2)cc1 | inactive
C[C@@H]1CN([C@H](C)CO)C(=O)Cc2cc(NC(=O)Nc3ccc(C(F)(F)F)cc3)ccc2O[C@@H]1CN(C)Cc1ccc(C(F)(F)F)cc1 | active
c1cnc2c(SCc3nc4ccccc4s3)cccc2c1 | active
COc1ccccc1C#Cc1ccc2c(c1)O[C@H](CN(C)Cc1cccnc1)[C@H](C)CN([C@@H](C)CO)S2(=O)=O | inactive
C[C@H]1CN([C@@H](C)CO)C(=O)Cc2cc(NC(=O)C3CCCCC3)ccc2O[C@H]1CN(C)Cc1ccc(Cl)c(Cl)c1 | inactive
NC(=O)CCN1C(=O)c2ccccc2C1=O | inactive
CC(C)NC(=O)Nc1ccc2c(c1)C(=O)N([C@H](C)CO)C[C@@H](C)[C@H](CN(C)Cc1ccccc1)OCCCC[C@H](C)O2 | inactive
Cc1ccc(S(=O)(=O)Nc2ccc3c(c2)C(=O)N([C@@H](C)CO)C[C@@H](C)[C@@H](CN(C)C(=O)NC2CCCCC2)OCCCC[C@H](C)O3)cc1 | inactive
C[C@@H]1CN([C@@H](C)CO)C(=O)Cc2cc(NS(=O)(=O)c3ccc(Cl)cc3)ccc2O[C@@H]1CN(C)Cc1ccc(Oc2ccccc2)cc1 | active
C[C@@H]1CN([C@@H](C)CO)C(=O)Cc2cc(NC(=O)Nc3ccc(C(F)(F)F)cc3)ccc2O[C@H]1CN(C)C(=O)Nc1ccc(F)cc1 | inactive
O=[N+]([O-])c1ccc(Oc2ccc(-c3ccccc3)cc2)cc1 | inactive
C[C@@H]1CCCCO[C@@H](CN(C)Cc2ccc(Cl)c(Cl)c2)[C@H](C)CN([C@@H](C)CO)C(=O)c2cc(NC(=O)Cc3ccccc3)ccc2O1 | inactive
Cc1ccc(S(=O)(=O)Nc2ccc3c(c2)CC(=O)N([C@H](C)CO)C[C@H](C)[C@@H](CN(C)Cc2ccc(Oc4ccccc4)cc2)O3)cc1 | inactive
C[C@H]1CN([C@@H](C)CO)S(=O)(=O)c2ccc(C#CC3CCCC3)cc2O[C@H]1CN(C)C(=O)Cc1ccncc1 | inactive
CC(C)NC(=O)N(C)C[C@H]1Oc2ccc(NC(=O)NC3CCCCC3)cc2CC(=O)N([C@@H](C)CO)C[C@H]1C | inactive
O=C([O-])C(O)C(O)C(O)C(O)CO.[Na+] (stereo not given) | inactive
C[C@@H]1CN([C@H](C)CO)C(=O)c2cc(NS(C)(=O)=O)ccc2O[C@@H]1CN(C)C(=O)NC1CCCCC1 | inactive
COc1ccc(CN(C)C[C@H]2Oc3c(NC(=O)Nc4ccc(C(F)(F)F)cc4)cccc3C(=O)N([C@@H](C)CO)C[C@H]2C)cc1 | inactive

Compound | cytotoxicity call
C[C@H](CO)N1C[C@H](C)[C@H](CN(C)Cc2ccc(-c3ccccc3)cc2)Oc2ccc(NS(=O)(=O)c3cccs3)cc2C1=O | inactive
C[C@H](CO)N1C[C@H](C)[C@H](CN(C)C(=O)Nc2ccc(C(F)(F)F)cc2)Oc2c(NC(=O)Nc3ccccc3)cccc2C1=O | inactive
C[C@H](CO)N1C[C@H](C)[C@H](CN(C)CC2CCCCC2)OCCCC[C@H](C)Oc2ccc(NC(=O)c3ccncc3)cc2C1=O | inactive
FC(F)(F)c1ccccc1/N=C1\CCCc2ccccc21 | inactive
C[C@H](CO)N1C[C@H](C)[C@@H](CN(C)S(C)(=O)=O)Oc2ccc(NS(=O)(=O)c3cccs3)cc2CC1=O | inactive
C[C@@H]1CCCCO[C@H](CN(C)S(=O)(=O)c2cccs2)[C@H](C)CN([C@@H](C)CO)C(=O)c2cc(NC(=O)c3ccccc3)ccc2O1 | inactive
C[C@H]1CN([C@@H](C)CO)C(=O)c2cccc(NS(=O)(=O)c3ccc(F)cc3)c2O[C@@H]1CN(C)C(=O)Nc1cccc2ccccc12 | inactive
C[C@@H]1CN([C@H](C)CO)C(=O)c2cc(NC(=O)Nc3ccc(C(F)(F)F)cc3)ccc2O[C@@H]1CN(C)Cc1ccc(Oc2ccccc2)cc1 | active
COC(=O)C[C@H]1C=C[C@H](N)[C@H](CO)O1 | inactive
O=C(C[C@H]1C[C@H]2c3cc(NC(=O)c4ccc5c(c4)OCO5)ccc3O[C@H]2[C@@H](CO)O1)NCc1ccc(Oc2ccccc2)cc1 | inactive
Cc1cc(C(=O)Nc2cccc3c2O[C@H](CN(C)S(=O)(=O)c2cccs2)[C@H](C)CN([C@H](C)CO)C3=O)n(C)n1 | inactive
COc1ccc(-n2nc(CCC(=O)N(C)O)cc2-c2ccc(Cl)cc2)cc1 | inactive
C[C@H]1CN([C@@H](C)CO)C(=O)c2cc(NC(=O)Cn3cnnn3)ccc2O[C@H]1CN(C)C(=O)Nc1ccc(C(F)(F)F)cc1 | inactive
O=C(C[C@@H]1C=C[C@H](NC(=O)c2ccncc2)[C@@H](CO)O1)NCc1ccncn1 | inactive
Cc1c(N)nc([C@H](CC(N)=O)NC[C@H](N)C(N)=O)nc1C(=O)N[C@H](C(=O)N[C@H](C)[C@@H](O)[C@H](C)C(=O)N[C@H](C(=O)NCCc1nc(-c2nc(C(=O)NCCCNCCCCN)cs2)cs1)[C@@H](C)O)[C@@H](O[C@@H]1O[C@@H](CO)[C@@H](O)[C@H](O)[C@@H]1O[C@@H]1O[C@H](CO)[C@@H](O)[C@H](OC(N)=O)[C@@H]1O)c1c[nH]cn1 | active
C[C@H](CO)N1C[C@H](C)[C@H](CN(C)Cc2ccc(-c3ccccc3)cc2)Oc2ccc(NC(=O)c3ccncc3)cc2CC1=O | inactive
O=C(N[C@H]1CC=CC[C@H](CC(=O)N(CCO)Cc2ccccc2)C(=O)N[C@@H](Cc2ccccc2)COC1=O)OCC1c2ccccc2-c2ccccc21 | active
O=C(O)Cc1nnc(-c2ccncc2)[nH]1 | inactive
C[C@H]1CCCCO[C@H](CN(C)C(=O)Nc2cccc3ccccc23)[C@@H](C)CN([C@@H](C)CO)C(=O)c2cc(NS(=O)(=O)c3cccs3)ccc2O1 | inactive
Cc1ccc(S(=O)(=O)Nc2ccc3c(c2)C(=O)N([C@@H](C)CO)C[C@H](C)[C@@H](CN(C)Cc2ccc(Cl)c(Cl)c2)OCCCC[C@H](C)O3)cc1 | active

Compound | cytotoxicity call
C[C@H](CO)N1C[C@H](C)[C@H](CN(C)C(=O)Nc2ccccc2)Oc2c(NC(=O)Nc3cccc4ccccc34)cccc2C1=O | inactive
Cc1ccc(S(=O)(=O)Nc2ccc3c(c2)C(=O)N([C@H](C)CO)C[C@H](C)[C@H](CN(C)C(=O)Nc2cccc4ccccc24)OCCCC[C@H](C)O3)cc1 | active
C[C@@H]1CN([C@@H](C)CO)C(=O)c2cc(NC(=O)Nc3ccc(C(F)(F)F)cc3)ccc2O[C@@H](C)CCCCO[C@@H]1CN(C)CC1CCCCC1 | inactive
COc1ccc(NC(=O)Nc2ccc3c(c2)CC(=O)N([C@H](C)CO)C[C@H](C)[C@H](CN(C)Cc2ccc(-c4ccccc4)cc2)O3)cc1 | inactive
C[C@@H]1CN([C@H](C)CO)C(=O)c2cc(NC(=O)Nc3ccc4c(c3)OCO4)ccc2O[C@@H](C)CCCCO[C@@H]1CN(C)Cc1ccc(C(F)(F)F)cc1 | inactive
C[C@@H]1CN([C@@H](C)CO)C(=O)Cc2cc(NC(=O)Cn3cnnn3)ccc2O[C@@H]1CN(C)C(=O)Nc1cccc2ccccc12 | inactive
C[C@H](CO)N1C[C@H](C)[C@H](CN(C)S(=O)(=O)c2ccccc2)Oc2ccc(NS(=O)(=O)c3cn(C)cn3)cc2C1=O | inactive
CN1C2CCC1CC(OC(c1ccccc1)c1ccccc1)C2.CS(=O)(=O)O (stereo not given) | inactive
C[C@@H]1CN([C@@H](C)CO)S(=O)(=O)c2ccc(C#Cc3ccc(F)cc3)cc2O[C@@H]1CN(C)S(C)(=O)=O | inactive
O=C(NCCN1CCOCC1)c1ccccn1 | inactive
Cc1noc(C)c1NC(=O)N(C)C[C@@H]1Oc2ccc(NC(=O)C3CC3)cc2C(=O)N([C@H](C)CO)C[C@H]1C | inactive
C[C@@H]1CN([C@@H](C)CO)C(=O)Cc2cc(NC(=O)Nc3ccc(C(F)(F)F)cc3)ccc2O[C@@H]1CN(C)Cc1ccc(Oc2ccccc2)cc1 | active
C[N+](C)(C)CCCCNC(=O)[C@H]1C[C@H]2C(=O)N3CCC[C@H]3C(=O)N2[C@H]1c1cccc(OCCO)c1 | inactive
CC(=O)CNC(=O)Cc1ccccc1 | inactive
COc1ccc(S(=O)(=O)N[C@H]2C=C[C@@H](CC(=O)N3CCN(c4ccccc4)CC3)O[C@H]2CO)cc1 | inactive
Nc1ncnc2c1ncn2[C@H]1O[C@@H](CO)[C@H](O)[C@@H]1O | inactive
C[C@H](CO)N1C[C@H](C)[C@H](CN(C)S(C)(=O)=O)Oc2ccc(NC(=O)Nc3ccccc3)cc2CC1=O | active
COc1cccc(S(=O)(=O)Nc2ccc3c(c2)[C@@H]2C[C@H](CC(=O)NCc4cccc(F)c4)O[C@@H](CO)[C@@H]2O3)c1 | inactive
COCC(=O)N(C)C[C@H]1Oc2cc(C#Cc3cccnc3)ccc2S(=O)(=O)N([C@H](C)CO)C[C@H]1C | inactive
